In publication PMC4336329 (PLoS ONE, 2015):
About 14,000 (4.5%) of roughly 310,000 compounds showed an effect of 50% or more. The effect is printed as a negative number. For the sample, strong results were picked, then their nearest neighbours and some compounds at random.
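Note: peak tail current of the secondary pulse compared with the same well before compound.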

These compounds were tested against human ether-à-go-go-related gene (hERG) potassium channel (human, UniProt Q12809) (assay: primary screen, population patch clamp on CHO cells stably expressing hERG; higher = less effect of the substance).
Chain of human ether-à-go-go-related gene (hERG) potassium channel (Q12809 whole entry, looked up): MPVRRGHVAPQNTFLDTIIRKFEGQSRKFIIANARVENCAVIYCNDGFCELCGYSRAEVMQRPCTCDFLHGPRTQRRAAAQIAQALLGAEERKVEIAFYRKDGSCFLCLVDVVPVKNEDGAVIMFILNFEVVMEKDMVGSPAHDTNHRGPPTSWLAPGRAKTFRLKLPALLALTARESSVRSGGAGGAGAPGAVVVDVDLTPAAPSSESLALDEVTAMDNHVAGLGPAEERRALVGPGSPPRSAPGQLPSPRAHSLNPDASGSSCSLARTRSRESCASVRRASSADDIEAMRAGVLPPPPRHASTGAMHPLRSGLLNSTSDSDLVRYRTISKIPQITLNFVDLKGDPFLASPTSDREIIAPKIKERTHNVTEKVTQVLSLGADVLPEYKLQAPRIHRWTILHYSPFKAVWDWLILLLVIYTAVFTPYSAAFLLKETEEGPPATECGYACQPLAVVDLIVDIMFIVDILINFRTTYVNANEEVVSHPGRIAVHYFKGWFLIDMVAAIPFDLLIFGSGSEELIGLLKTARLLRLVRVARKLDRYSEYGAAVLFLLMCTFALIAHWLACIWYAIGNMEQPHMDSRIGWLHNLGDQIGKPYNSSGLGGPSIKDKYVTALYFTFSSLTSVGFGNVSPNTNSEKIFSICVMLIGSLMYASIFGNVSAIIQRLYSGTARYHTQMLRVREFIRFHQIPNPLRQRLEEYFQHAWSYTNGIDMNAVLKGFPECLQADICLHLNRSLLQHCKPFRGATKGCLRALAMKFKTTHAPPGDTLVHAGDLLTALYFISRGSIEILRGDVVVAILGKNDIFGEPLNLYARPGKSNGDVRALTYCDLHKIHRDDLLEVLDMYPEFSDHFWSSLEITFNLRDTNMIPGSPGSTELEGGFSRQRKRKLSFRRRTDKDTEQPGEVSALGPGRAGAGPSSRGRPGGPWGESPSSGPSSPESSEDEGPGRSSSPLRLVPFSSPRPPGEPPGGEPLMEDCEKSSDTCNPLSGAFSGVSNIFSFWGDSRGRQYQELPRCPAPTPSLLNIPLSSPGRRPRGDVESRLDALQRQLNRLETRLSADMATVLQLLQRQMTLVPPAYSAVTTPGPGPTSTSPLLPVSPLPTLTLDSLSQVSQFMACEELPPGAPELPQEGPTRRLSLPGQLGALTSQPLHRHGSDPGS
With `Nc1nc(NCCCN2CCOCC2)nc(Nc2ccc(F)cc2)c1[N+](=O)[O-]` the “hERG current change (%, negative = inhibition) at 10uM” value was -58.6%.
`COc1ccccc1NC(=O)N1CCC(C(=O)c2ccc(F)cc2)CC1` was tested, and the “hERG current change (%, negative = inhibition) at 10uM” value was 0.487%.
For `O=C1CC(N2CCSCC2)C(=O)N1c1cccc(Br)c1` (stereo not drawn), the “hERG current change (%, negative = inhibition) at 10uM” value was -3.54%.
`CCCN(CC(=O)Nc1ccccc1C)C(=O)C1CCN(c2ncnc3sc(C)c(C)c23)CC1` was tested, and the “hERG current change (%, negative = inhibition) at 10uM” value was -76.2%.
`Cn1c(=O)c2c(nc(N/N=C/c3cccnc3)n2Cc2ccc(F)cc2)n(C)c1=O` was tested, and the “hERG current change (%, negative = inhibition) at 10uM” value was -16.8%.
`CC(C)C(=O)Nc1ccccc1C(=O)OCC(=O)c1ccc2c(c1)OCCO2` was tested, and the “hERG current change (%, negative = inhibition) at 10uM” value was -10.4%.
`COC(=O)c1ccccc1NC(=O)c1ccc2c(c1)OCCO2` was tested, and the “hERG current change (%, negative = inhibition) at 10uM” value was 1.86%.
For `Cc1ccc2c(c1)c1c3n2CCN(CC#N)C3CCC1` (stereo not drawn), the “hERG current change (%, negative = inhibition) at 10uM” value was 2.24%.
With `CCOC(=O)N1CCN(C(=O)c2cc(-c3ccncc3)nc3ccccc23)CC1` the “hERG current change (%, negative = inhibition) at 10uM” value was -48.4%.
`C=CCNC(=O)c1cnn(-c2ccccc2)c1-c1ccccc1` was tested, and the “hERG current change (%, negative = inhibition) at 10uM” value was 10.4%.
In the case of `COc1ccc(C(=O)c2c[nH]c(C(=O)NCc3cccnc3)c2)cc1`, the “hERG current change (%, negative = inhibition) at 10uM” value was -12.7%.
With `Cc1ccc(C(C)(C)C)cc1S(=O)(=O)Nc1ncnc2sccc12` the “hERG current change (%, negative = inhibition) at 10uM” value was 12.2%.
With `Cc1cc(C(=O)Nc2ccccn2)cs1` the “hERG current change (%, negative = inhibition) at 10uM” value was 3.35%.
For `Cn1c(Cc2cccs2)nnc1SCC(=O)Nc1ccccc1F`, the “hERG current change (%, negative = inhibition) at 10uM” value was 1.93%.
With `CC1Cc2ccccc2N1C(=S)NC(=O)c1ccco1` (stereo not drawn) the “hERG current change (%, negative = inhibition) at 10uM” value was 16.2%.
`O=c1cc(CN2CCOCC2)c2ccc(O)c(O)c2o1` was tested, and the “hERG current change (%, negative = inhibition) at 10uM” value was 10.1%.
`CCOC(=O)N1CCN(C(=O)/C(=C/c2cccs2)NC(=O)c2ccc(OC)c(OC)c2)CC1` was tested, and the “hERG current change (%, negative = inhibition) at 10uM” value was -71.2%.
In the case of `Cc1ccc(C(=O)Nc2ccc(Cl)cn2)cc1S(=O)(=O)N1CCOCC1`, the “hERG current change (%, negative = inhibition) at 10uM” value was -51.4%.
With `O=C(CCS(=O)(=O)c1ccc(Cl)cc1)N1CCN(c2ccccc2F)CC1` the “hERG current change (%, negative = inhibition) at 10uM” value was -12.2%.
With `C=CCNC(=O)c1c(Cl)cnn1-c1ccc(C)cc1` the “hERG current change (%, negative = inhibition) at 10uM” value was -4.22%.
`COc1ccc(OC)c(N(CC(=O)Nc2ccccc2)S(=O)(=O)c2ccccc2)c1` was tested, and the “hERG current change (%, negative = inhibition) at 10uM” value was 6.01%.
`O=C(O)C(=O)O.O=C(c1ccc([N+](=O)[O-])cc1)N1CCN(Cc2ccccc2[N+](=O)[O-])CC1` was tested, and the “hERG current change (%, negative = inhibition) at 10uM” value was -75%.
In the case of `O=C(/C=C/c1cccc(F)c1)NC1CCN(Cc2ccccc2)CC1`, the “hERG current change (%, negative = inhibition) at 10uM” value was -70.6%.
`CCOc1ccccc1NC(=O)CSc1ccc2nnc(-c3cccnc3)n2n1` was tested, and the “hERG current change (%, negative = inhibition) at 10uM” value was -61.9%.
In the case of `O=C(Cn1cc(Cl)ccc1=O)c1ccc(Cl)cc1`, the “hERG current change (%, negative = inhibition) at 10uM” value was 11.7%.
With `COc1cc(OC)cc(-n2nnnc2SCC(=O)N2CCCC2)c1` the “hERG current change (%, negative = inhibition) at 10uM” value was -30.2%.
In the case of `CC(C)(C)C(=O)NCCc1nc2ccccc2n1CC(=O)c1ccc(Cl)cc1`, the “hERG current change (%, negative = inhibition) at 10uM” value was -33.2%.
In the case of `CC1(C)CC(=O)C2=C(C1)NC(=O)CC2c1ccc(N(CCC#N)CCC#N)cc1` (stereo not drawn), the “hERG current change (%, negative = inhibition) at 10uM” value was 17.3%.
`COc1ccc(C(=O)N2CCN(c3cccc(Cl)c3)CC2)cc1` was tested, and the “hERG current change (%, negative = inhibition) at 10uM” value was -36%.
With `CN(C)S(=O)(=O)c1ccc(NC(=O)CCNC(=O)c2ccc([N+](=O)[O-])cc2)cc1` the “hERG current change (%, negative = inhibition) at 10uM” value was -12.7%.
For `CC(C)C[C@H](NC(=O)C1CC(=O)N(c2ccc3c(c2)OCO3)C1)C(=O)NC1CCCC1` (stereo partly drawn), the “hERG current change (%, negative = inhibition) at 10uM” value was -0.704%.
For `Cc1ccc(S(=O)(=O)N2CCCC(CCC(=O)NCc3ccccc3F)C2)s1` (stereo not drawn), the “hERG current change (%, negative = inhibition) at 10uM” value was -50.7%.
`CN1CCc2c(OCC(=O)NC3CCCCC3)cccc2C1=O` was tested, and the “hERG current change (%, negative = inhibition) at 10uM” value was 13.6%.
In the case of `CCOC(=O)N1CCN(C(=O)COc2ccc(Br)cc2)CC1`, the “hERG current change (%, negative = inhibition) at 10uM” value was -39.1%.
`O=C(NCCC1CCCCN1S(=O)(=O)c1ccccc1)C(=O)Nc1ccc(F)cc1F` (stereo not drawn) was tested, and the “hERG current change (%, negative = inhibition) at 10uM” value was 2.67%.
With `O=C(Oc1ccc2ccccc2c1)c1cncc(Br)c1` the “hERG current change (%, negative = inhibition) at 10uM” value was -11.6%.
With `CCOc1cc(/C=C(\C#N)C(N)=O)ccc1OCc1c(C)no[n+]1[O-]` the “hERG current change (%, negative = inhibition) at 10uM” value was -0.204%.
In the case of `Cn1c(=O)c2c(SCC(=O)N3CCOCC3)nc(-c3ccccc3F)nc2n(C)c1=O`, the “hERG current change (%, negative = inhibition) at 10uM” value was -8.27%.
For `O=c1ccnc(SCCc2ccc([N+](=O)[O-])cc2)[nH]1`, the “hERG current change (%, negative = inhibition) at 10uM” value was -34%.
With `O=C(NC1CCCCC1)C1CC(=O)N(CCc2ccccc2)C1` (stereo not drawn) the “hERG current change (%, negative = inhibition) at 10uM” value was -7.01%.
For `CC(C)(C)c1ccc(C(=O)Nc2cccc3c(=O)[nH][nH]c(=O)c23)cc1`, the “hERG current change (%, negative = inhibition) at 10uM” value was -9.65%.
`Cc1ccccc1-n1ncc2c1CC(C)(C)CC2NC(=O)c1ccncc1` (stereo not drawn) was tested, and the “hERG current change (%, negative = inhibition) at 10uM” value was -47.4%.
In the case of `CCOc1cccc2c1OC1(C)CC2NC(=O)N1c1cccc(C(=O)N2CCN(c3ccccn3)CC2)c1` (stereo not drawn), the “hERG current change (%, negative = inhibition) at 10uM” value was -1.89%.
For `O=C(Nc1ccnn1C1CCN(Cc2ccccc2OCCO)CC1)c1cccc(F)c1`, the “hERG current change (%, negative = inhibition) at 10uM” value was -34.8%.
For `Cc1cccc2nc(CSCc3ccco3)cn12`, the “hERG current change (%, negative = inhibition) at 10uM” value was -2.01%.
